Reference: the supplement of paper PMC6555819

Tests used:
Assay in all cases: PBM binding z-score (relative to random genomic background probes); higher = stronger binding; sequences stand for … in GC…GCGATTGACAGCGTAGAATGAAGG
[1] = system: FXR:RXRa (NR concentration 270 nM, RXRa partner concentration 90 nM)
Outline: (§1)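 Probes were double-stranded and carried 34-nt variable regions with direct-repeat seeds, single-nucleotide variants, half-site ablations and random human genomic background sequences, printed on custom Agilent 4×180K protein-binding microarrays. Arrays were incubated 1 h with ligand-free nuclear receptor dimers in PBS pH 7.4, 2% milk, 0.02% Triton X-100, 1 mM DTT, 0.2 mg/mL BSA and 0.4 mg/ml salmon testes DNA. Antibodies against each partner (one per run) detected binding, and scanned fluorescence was regression-normalized. Binding z-scores use the random background probes as reference.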

[2] = system: LXRa:RXRa (NR concentration 270 nM, RXRa partner concentration 90 nM)
Outline: as §1

[3] = system: LXRa homodimer (NR concentration 270 nM)
Outline: as §1

[4] = system: LXRb:RXRa (NR concentration 270 nM, RXRa partner concentration 90 nM)
Outline: as §1

[5] = system: LXRb homodimer (NR concentration 270 nM)
Outline: as §1

[6] = system: PPARa:RXRa (NR concentration 270 nM, RXRa partner concentration 90 nM)
Outline: as §1

[7] = system: PPARg:RXRa (NR concentration 180 nM, RXRa partner concentration 90 nM)
Outline: as §1

[8] = system: PPARg:RXRa 270nM:90nM, anti-RXR (NR concentration 270 nM, RXRa partner concentration 90 nM)
Outline: as §1

[9] = system: PPARg:RXRa 30nM:10nM, anti-RXR (NR concentration 30 nM, RXRa partner concentration 10 nM)
Outline: as §1

[10] = system: PPARg:RXRa 90nM:30nM, anti-RXR (NR concentration 90 nM, RXRa partner concentration 30 nM)
Outline: as §1

[11] = system: PPARg:RXRa DBDmut IVT, anti-RXR (DBD mutation: RXRa K156A/R161A, NR concentration 270 nM, RXRa partner concentration 90 nM)
Outline: as §1

[12] = system: PPARg:RXRa IVT, anti-PPARg (NR concentration 270 nM, RXRa partner concentration 90 nM)
Outline: as §1

[13] = system: PPARg DBDmut:RXRa IVT, anti-PPARg (DBD mutation: PPARg1 K132A/R137A, NR concentration 270 nM, RXRa partner concentration 90 nM)
Outline: as §1

[14] = system: PPARg DBDmut IVT, anti-PPARg (DBD mutation: PPARg1 K132A/R137A, NR concentration 270 nM)
Outline: as §1

[15] = system: PPARg homodimer (NR concentration 180 nM)
Outline: as §1

[16] = system: PXR:RXRa (NR concentration 270 nM, RXRa partner concentration 90 nM)
Outline: as §1

[17] = system: PXR homodimer (NR concentration 270 nM)
Outline: as §1

[18] = system: RARa:RXR (NR concentration 270 nM, RXRa partner concentration 90 nM)
Outline: as §1

[19] = system: RARa homodimer (NR concentration 270 nM)
Outline: as §1

[20] = system: RARb:RXRa (NR concentration 270 nM, RXRa partner concentration 90 nM)
Outline: as §1

Sequence	PBM binding z-score [1]	PBM binding z-score [2]	PBM binding z-score [3]	PBM binding z-score [4]	PBM binding z-score [5]	PBM binding z-score [6]	PBM binding z-score [7]	PBM binding z-score [8]	PBM binding z-score [9]	PBM binding z-score [10]	PBM binding z-score [11]	PBM binding z-score [12]	PBM binding z-score [13]	PBM binding z-score [14]	PBM binding z-score [15]	PBM binding z-score [16]	PBM binding z-score [17]	PBM binding z-score [18]	PBM binding z-score [19]	PBM binding z-score [20]
CGTCCAAAGTCAATGCTAGGTCAGTGAAAGCATT	0.216	0.789	0.816	0.482	-0.125	0.696	-0.177	-0.216	-0.538	-0.284	0.0357	0.544	-0.669	-0.616	1.04	0.434	-0.027	1.07	0.396	1.68
GCAGACAGGTGAAACGCAGGTAACTCCGGGTGGC	-0.276	0.017	-0.496	-0.36	-1.37	0.805	0.312	0.0906	-0.41	-0.188	0.8	0.556	0.467	-0.826	-0.848	-0.493	-0.692	0.064	-0.954	0.484
TCTAGTTGGTCACTGAGGTCACACACGACGGGTA	4.03	3.64	2.55	3.59	0.98	4.32	3.24	3.98	3.27	3.68	2.68	4.25	2.09	2.11	4.13	4.97	2.81	5.06	2.05	4
ACAGACAGGTGATGAAGGTAACACAGGCTATCAT	0.124	0.0165	-0.085	0.319	-0.129	0.346	1.05	0.295	0.205	0.465	0.127	0.744	0.824	0.414	0.26	-0.00388	0.386	0.0316	0.746	0.493
ACAGAGAGGTGAGTGAAGGTAACTCAGCTGGACG	0.855	0.573	-0.279	0.265	0.454	1.26	0.736	0.54	-0.194	0.056	1.71	1.65	0.674	-0.716	0.508	0.337	0.0847	0.565	0.175	1.48
GCTATTAGTTTAAAGGGCAACCGAATGATTCTCG	0.917	1.13	0.643	1.42	0.922	2.44	2.98	4.5	2.59	4.67	1.27	1.31	0.587	0.575	1.43	1.09	0.349	1.28	0.262	2.09
CCTAGCAGGCCAATCTTGGTCACTCAAGGCTTGA	-0.234	-0.221	-0.7	-0.577	-0.715	-0.114	-0.277	-0.609	-0.894	-0.992	1.37	0.831	-0.756	-1.03	-0.618	-0.565	-0.712	-0.332	-1.07	0.275
TGAATGAGGTTAAAAGATCAGGGAACGTTGCAAA	2.41	2.05	-0.107	1.55	-0.114	3.8	2.57	3.45	1.49	2.53	1.14	2.17	0.743	0.45	0.137	1.26	0.0168	2.04	0.336	1.72
ACAGACAGGTGAGTGAAGGTAACGCAGCTGGACG	0.617	0.126	-0.468	-0.215	-0.518	0.197	0.826	0.162	-0.109	0.232	0.361	1.04	-1.24	-0.822	-0.463	-0.245	-0.327	0.359	-0.195	0.702
CGGCCAAGGTCAATGCTAGGTCAGTGAAAGCATT	6.95	5.47	1.75	4.08	0.00864	5.19	4.4	4.78	1.47	3.21	3.06	3.69	-0.404	-1.18	4.15	4.73	0.802	5.67	0.406	5.24
AGAACGAGGGCACGCTGAATTGATAGCAGAGTAG	0.635	0.375	-0.408	0.0938	-0.694	1.92	2.24	2.02	0.73	1.04	4.42	4.08	0.656	0.0574	-0.00941	0.266	-0.373	0.746	-0.442	2.5
TCTAGCAGGCAAGAGGGTCACTCAAGAGGTACGG	0.555	0.86	-0.678	1.18	-1.24	2.25	1.01	1.76	1.7	1.82	0.584	0.0219	-0.412	-0.872	0.722	1.62	-0.663	2.3	-0.406	1.92
CCTATTAGTTGACCATACGGGCAACCGAAGCTCG	0.382	0.294	0.419	0.323	0.519	-0.224	0.305	-0.0431	-0.298	-0.186	0.407	0.329	0.889	0.71	1.39	-0.0836	0.786	-0.218	1.26	0.631
GCTAGCAGGCTATTTGGGTCACTCAATGACGGGC	0.127	0.137	-0.259	0.255	-0.646	2.16	1.11	1.36	-0.338	0.706	3.1	3.87	-0.208	-0.897	0.28	0.435	-0.454	1.01	-0.508	1.27
TAGCCTAGGTGATTCAGGGGCCAGTATAGAAAGC	-0.423	-0.634	-0.348	-0.094	-0.239	0.0128	0.0919	-0.199	-0.433	0.0704	0.201	0.666	-0.281	0.314	-0.16	-0.295	-0.446	0.184	-0.571	0.516
AGAACGAGGGCACGCTGAGTTGATAGCGGAGTAG	1.07	0.591	-0.337	0.0446	-0.975	1.83	1.78	1.71	-0.0619	0.703	4.05	3.75	0.375	0.0426	0.25	1.35	0.0475	0.611	0.00108	2.42
ATCTCTAGGTAAAGATCAGTGAAAGATCGATAGA	0.248	0.153	0.0101	0.0437	0.463	0.624	1.04	1.14	0.487	0.992	1.79	1.45	0.659	1.08	0.78	-0.0968	0.169	0.174	0.687	0.0569
TCTCGGAGGACACGAAGGTCAGAGCCTTCCAGAG	1.54	1.56	-0.0178	1.35	-0.905	2.1	0.565	1.76	2.02	1.7	1.3	0.917	-1.24	-1.76	1.08	2.11	0.864	2.36	0.0341	3.33
AGAATGAGGTTATACGTAGATCAGGAAAGAAAGT	2.11	1.99	0.118	1.76	0.0606	3.08	2.02	1.97	0.878	1.47	4.05	2.36	1.21	0.76	0.606	1.23	0.488	1.71	0.559	1.37
TTACCAAGGTGAAGGTAGTTGATCCCTCTGTAGA	0.475	0.286	-0.482	0.307	-0.931	1.44	0.324	1.29	0.219	0.784	2.05	2.3	-0.207	-0.0185	0.00789	0.456	-0.74	0.351	-0.156	1.35
CAAACTGGGTCACCGGAAGGTCAAAGTCCGCATG	5.54	5.51	3.33	5	0.871	5.73	9.06	7.43	4.95	7.29	8.13	8.83	1.41	0.892	6.19	5.57	1.27	6.73	0.623	4.9
ACAGACAGGTGATGAAGGTACCTCAGGCTATCAT	-0.309	-0.187	-0.266	-0.411	-0.507	-0.132	0.682	-0.0814	0.3	-0.00206	-0.0914	0.0194	0.29	0.042	-0.0635	-0.279	0.235	0.00944	-0.363	-0.00921
ATCTCTGGGTAACCAAGTTCAGTGAATGCCGAAC	0.227	0.778	0.498	0.621	0.534	1.09	0.329	0.858	-0.0191	0.333	3.23	2.59	0.324	1.24	0.00227	2.4	1.35	0.719	-0.0126	1.24
CTACCAAGGTGATCAAGGTCGTTGATTACTATTC	0.873	0.837	0.0949	1.29	-0.12	1.65	0.258	0.508	-0.15	0.529	1.11	1.31	0.364	-0.201	0.492	2.22	1.77	1.33	0.0994	1.32
ATATGTAGGTTAGCTGGGGTCATTTAGACTAGGC	4.36	5.92	3.36	4.92	1.13	5.22	5.68	5.12	2.41	4.22	6.26	6.32	1.68	2.06	2.64	6.23	3.22	5.08	0.828	2.89
TAGCCTAGGTCAATCAGGGGCCAGTATAGAAAGC	3.77	2.77	0.313	2.59	0.0516	3.34	2.24	2.28	0.674	1.76	1.74	2.75	-0.205	0.00211	1.32	2.04	-0.411	3.2	-0.673	3.89
CCTACTGGGCCAAAAAGGTCAGTGATGCCGATAA	1.31	1.9	0.693	2.27	-0.789	3.36	2.04	2.9	0.549	1.83	3.45	3.63	-0.398	-1.18	2.33	2.55	0.561	3.29	1.18	3.67
CCTAGCAGGCCAATCTGGGTCACTCGAGGCTTGA	-0.0192	1.35	-0.447	0.667	-1	2.98	1.69	1.96	0.0407	1.13	4.16	4.75	-0.336	0.34	1.39	1.1	-0.592	1.85	-0.324	1.56
GGGACTGGGGCAAAGCAGGTTACCATAAGGTTGG	0.776	0.705	0.405	1.24	1.22	2.6	3.59	3.37	0.646	2.33	4.85	5.97	0.631	0.017	1.03	1.21	0.82	1.18	-0.119	1.39
